Laboratory results taken from PubChem BioAssay (EPA / NIEHS).
Several values for one entry are separate records, joined by “and”; a condition that tells them apart may be missing. Identical values can stand only once. Where a structure was tested more than once in an assay, its records may differ in their call. Activity calls are given as the source filed them. How the source made its calls: active means hit-call score of the fitted dose curve at least 0.9, where 1 is the maximum; inactive means score below 0.9.

How the values were obtained:
[1] = ATG_CRE_CIS: Attagene CIS-FACTORIAL HepG2 Assay for human cAMP Responsive Element (CRE) binding protein 3 (AID 2282926); conditions: HepG2 CRE cis-reporter, Attagene multiplexed mRNA; actives raise or lower the signal
In short: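 Assay format: transient reporter transfection of HepG2, 24 h treatment, total RNA isolation with DNase I step. Reporter abundance read by fluorescence after PCR and capillary separation; DMSO-normalised gain or loss fitting.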

[2] = target: CCAAT/enhancer-binding protein beta (Homo sapiens) (UniProt P17676); assay: ATG_C_EBP_CIS: Attagene CIS-FACTORIAL HepG2 Assay for human CCAAT/Enhancer Binding Protein (C/EBP) beta (AID 2282927); conditions: HepG2 Attagene cis-factorial transcription factor reporter; actives raise or lower the signal
CCAAT/enhancer-binding protein beta (Homo sapiens), sequence (P17676 whole entry, looked up): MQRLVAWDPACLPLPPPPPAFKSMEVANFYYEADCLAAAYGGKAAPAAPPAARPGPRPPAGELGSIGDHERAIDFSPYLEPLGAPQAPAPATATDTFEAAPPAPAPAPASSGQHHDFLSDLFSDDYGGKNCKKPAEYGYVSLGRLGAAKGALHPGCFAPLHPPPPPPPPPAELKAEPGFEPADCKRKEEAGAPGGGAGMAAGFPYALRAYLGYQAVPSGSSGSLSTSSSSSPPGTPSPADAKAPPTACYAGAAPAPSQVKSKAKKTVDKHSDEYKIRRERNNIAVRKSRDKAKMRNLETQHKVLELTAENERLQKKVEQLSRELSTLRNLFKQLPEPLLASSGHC
In short: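 Following a 24 h incubation with test chemical, transfected HepG2 cells yielded RNA whose reporter transcripts were quantified by RT-PCR and fluorescent capillary electrophoresis, with DMSO serving as baseline for bidirectional fitting.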

[3] = ATG_CMV_CIS: Attagene CIS-FACTORIAL HepG2 Assay for human CMV (Internal Marker) (AID 2282928); conditions: HepG2 CMV promoter reporter, transcription factor profiling; actives raise or lower the signal;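 further: endpoint acts as a background internal control marker rather than a target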
In short: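 Fluorescence intensity of RT-PCR-derived reporter fragments, resolved by capillary electrophoresis, gives the signal. HepG2 liver cells bearing transfected cis-element reporters were treated 24 h; activity in either direction was fit relative to DMSO-treated controls.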

[4] = ATG_DR4_LXR_CIS: Attagene CIS-FACTORIAL HepG2 Assay for human Liver X Receptor (LXR), DR4 submotif (AID 2282929); conditions: HepG2 Attagene DR4 cis-reporter, mRNA transcription; actives raise or lower the signal
In short: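 HepG2, transient MRTU transfection, cis-element (DR4) promoter; 24 h compound exposure; total RNA → oligo(dT) RT → PCR → 6-FAM primer extension → HpaI cut → CE. Gain/loss vs DMSO, bidirectional fit.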

[5] = target: Aryl hydrocarbon receptor (Homo sapiens) (UniProt P35869); assay: ATG_Ahr_CIS: Attagene CIS-FACTORIAL HepG2 Assay for human Aryl Hydrocarbon Receptor (Ahr) (AID 2282930); conditions: HepG2 AhR cis-factorial reporter transcription; actives raise or lower the signal
Aryl hydrocarbon receptor (Homo sapiens), sequence (P35869 whole entry, looked up): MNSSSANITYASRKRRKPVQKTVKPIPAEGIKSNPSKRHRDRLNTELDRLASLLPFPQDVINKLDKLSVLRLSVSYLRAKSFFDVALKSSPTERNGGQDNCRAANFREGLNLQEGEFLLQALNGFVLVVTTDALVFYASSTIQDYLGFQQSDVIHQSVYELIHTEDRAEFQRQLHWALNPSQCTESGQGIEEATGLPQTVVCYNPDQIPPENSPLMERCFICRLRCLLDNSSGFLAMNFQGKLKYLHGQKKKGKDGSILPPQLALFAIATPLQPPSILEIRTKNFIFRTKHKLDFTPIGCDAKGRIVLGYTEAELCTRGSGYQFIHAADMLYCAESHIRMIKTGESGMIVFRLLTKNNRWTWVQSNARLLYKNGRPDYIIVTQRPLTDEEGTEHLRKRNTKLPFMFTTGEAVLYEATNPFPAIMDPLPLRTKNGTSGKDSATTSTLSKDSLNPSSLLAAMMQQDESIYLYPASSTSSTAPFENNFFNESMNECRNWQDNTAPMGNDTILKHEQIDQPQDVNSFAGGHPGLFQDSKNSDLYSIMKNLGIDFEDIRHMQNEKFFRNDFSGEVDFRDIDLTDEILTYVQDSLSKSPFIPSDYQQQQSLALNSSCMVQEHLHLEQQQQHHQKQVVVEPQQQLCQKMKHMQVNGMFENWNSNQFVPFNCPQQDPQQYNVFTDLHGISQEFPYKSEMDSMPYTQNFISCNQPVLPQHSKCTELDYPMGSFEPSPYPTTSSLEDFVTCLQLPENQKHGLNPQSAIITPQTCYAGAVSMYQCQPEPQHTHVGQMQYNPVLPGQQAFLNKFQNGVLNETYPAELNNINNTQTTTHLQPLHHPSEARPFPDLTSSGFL
In short: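 Values derive from bidirectional fitting against DMSO negative control. Underlying signal: cis-element reporter mRNA in transiently transfected HepG2, harvested 24 h post-dose and measured by RT-PCR plus capillary electrophoresis.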

[6] = ATG_AP_1_CIS: Attagene CIS-FACTORIAL HepG2 Assay for human Activator Protein 1 (AP-1) (AID 2282931); conditions: HepG2 Attagene cis-factorial AP-1 reporter mRNA; actives raise or lower the signal
In short: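 Transient MRTU transfection of HepG2 → 24 h chemical treatment → RNA isolation, RT-PCR, 6-FAM labelling, HpaI digest → capillary electrophoresis. Fit: bidirectional, DMSO negative control.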

[7] = ATG_AP_2_CIS: Attagene CIS-FACTORIAL HepG2 Assay for human Activator Protein 2 (AP-2) (AID 2282932); conditions: HepG2 AP-2 cis-reporter, Attagene transcription factor profiling; actives raise or lower the signal
In short: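 Cells (HepG2) transfected with promoter-driven reporter constructs, treated 24 h. Total RNA reverse-transcribed, reporter cDNA PCR-amplified, FAM-labelled by primer extension, digested, resolved by capillary electrophoresis. Activity fitted both directions versus DMSO.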

[8] = ATG_BRE_CIS: Attagene CIS-FACTORIAL HepG2 Assay for human Bone Morphogenetic Protein (BMP) Response Element (BRE) (AID 2282933); conditions: HepG2 BMP response element reporter, Attagene transcription factor profiling; actives raise or lower the signal
In short: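 After a 24 h chemical treatment, transiently transfected HepG2 cells were lysed for RNA; reporter transcripts were quantified by fluorescent RT-PCR and capillary electrophoresis, normalised to DMSO.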

[9] = target: Retinoic acid receptor alpha (Homo sapiens) (UniProt P10276); assay: ATG_DR5_RAR_CIS: Attagene CIS-FACTORIAL HepG2 Assay for human Retinoic Acid Receptor Alpha (RARE), DR5 submotif (AID 2282934); conditions: HepG2 Attagene cis-factorial RARE DR5 reporter, mRNA; actives raise or lower the signal;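 on AC50: reporter responds to endogenous RAR alpha beta and gamma in HepG2 not RARA alone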
Retinoic acid receptor alpha (Homo sapiens), sequence (P10276 whole entry, looked up): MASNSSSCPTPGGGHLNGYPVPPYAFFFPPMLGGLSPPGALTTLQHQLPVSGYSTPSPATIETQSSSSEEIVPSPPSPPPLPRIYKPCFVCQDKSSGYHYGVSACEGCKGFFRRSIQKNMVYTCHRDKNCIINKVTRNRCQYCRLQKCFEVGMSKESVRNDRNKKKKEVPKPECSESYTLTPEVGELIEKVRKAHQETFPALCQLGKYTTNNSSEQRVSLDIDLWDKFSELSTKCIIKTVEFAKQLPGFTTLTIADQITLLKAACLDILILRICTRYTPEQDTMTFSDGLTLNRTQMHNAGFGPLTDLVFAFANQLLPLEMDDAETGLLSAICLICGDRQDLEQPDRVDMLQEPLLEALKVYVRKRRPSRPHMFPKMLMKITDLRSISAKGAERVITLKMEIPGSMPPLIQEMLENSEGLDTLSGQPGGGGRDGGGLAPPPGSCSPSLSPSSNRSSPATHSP
In short: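 Endpoint fitted in both directions relative to DMSO as negative control. It reflects DR5 cis-element reporter mRNA induction in transiently transfected HepG2 cells, measured 24 h after dosing through RT-PCR and fluorescent capillary electrophoresis.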

[10] = target: Transcription factor E2F1 (Homo sapiens) (UniProt Q01094); assay: ATG_E2F_CIS: Attagene CIS-FACTORIAL HepG2 Assay for human E2F Transcription Factor 1 (AID 2282935); conditions: HepG2 Attagene cis-reporter, E2F reporter RNA transcripts; actives raise or lower the signal
Transcription factor E2F1 (Homo sapiens), sequence (Q01094 whole entry, looked up): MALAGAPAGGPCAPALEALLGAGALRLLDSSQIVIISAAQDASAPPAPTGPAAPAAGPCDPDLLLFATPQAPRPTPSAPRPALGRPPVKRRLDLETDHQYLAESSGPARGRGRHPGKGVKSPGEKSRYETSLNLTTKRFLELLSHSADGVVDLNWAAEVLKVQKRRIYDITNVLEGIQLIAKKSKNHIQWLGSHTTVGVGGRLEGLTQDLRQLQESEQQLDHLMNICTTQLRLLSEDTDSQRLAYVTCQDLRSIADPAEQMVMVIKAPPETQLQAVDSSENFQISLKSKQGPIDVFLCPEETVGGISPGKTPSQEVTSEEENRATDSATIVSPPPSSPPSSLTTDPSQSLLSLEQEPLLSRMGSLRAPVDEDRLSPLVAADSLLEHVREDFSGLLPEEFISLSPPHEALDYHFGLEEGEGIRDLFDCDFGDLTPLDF
In short: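 First, HepG2 cells were transfected with reporter transcription units. Next, they were dosed for 24 h. Then RNA was isolated, converted to cDNA, PCR-amplified, FAM-labeled, HpaI-digested and analyzed by capillary electrophoresis.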

[11] = ATG_E_Box_CIS: Attagene CIS-FACTORIAL HepG2 Assay for human Enhancer Box (E-box) (AID 2282936); conditions: HepG2 E-box cis-reporter transcription, actives raise or lower the signal
In short: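 Endogenous transcription factor activity was sensed in human HepG2 liver cells through transfected cis-promoter reporter units. After 24 h of dosing, total RNA was reverse-transcribed and reporter cDNA resolved by capillary electrophoresis.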

[12] = ATG_M_61_CIS: Attagene CIS-FACTORIAL HepG2 Assay for M61 Transcription Factor (Internal Marker) (AID 2282937); conditions: HepG2 Attagene CIS-FACTORIAL M61 internal marker reporter; actives raise or lower the signal
In short: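 Human liver HepG2, transient MRTU transfection (cis promoter elements), 24 h compound. Total RNA → oligo(dT) RT → PCR → FAM label → HpaI → CE. Internal background marker; bidirectional fitting, DMSO = baseline.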

[13] = ATG_EGR_CIS: Attagene CIS-FACTORIAL HepG2 Assay for human Early Growth Response 1 (EGR1) (AID 2282938); conditions: HepG2 Attagene CIS-FACTORIAL EGR reporter mRNA; actives raise or lower the signal
In short: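 Transient transfection of human HepG2 with multiple cis-regulated reporter units, chemical exposure 24 h, total RNA isolated. Reverse transcription, PCR, fluorescent labelling and capillary electrophoresis quantify reporter transcripts; activity fitted bidirectionally against DMSO.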

[14] = ATG_M_19_CIS: Attagene CIS-FACTORIAL HepG2 Assay for M19 Transcription Factor (Internal Marker) (AID 2282939); conditions: HepG2 Attagene CIS-FACTORIAL M19 internal marker reporter; actives raise or lower the signal
In short: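 In this multiplexed cell assay, transiently transfected HepG2 reporter units report endogenous transcription-factor activity; after 24 hours of treatment, labelled reporter cDNA fragments are quantified by capillary electrophoresis and fitted bidirectionally against DMSO.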

[15] = ATG_Ets_CIS: Attagene CIS-FACTORIAL HepG2 Assay for human Erythroblast Transformation Specific (ETS) (AID 2282941); conditions: HepG2 ETS cis-reporter transcription, actives raise or lower the signal
In short: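 Multiplexed reporter transcript profiling: HepG2, 24 h treatment, total RNA to cDNA, PCR, 6-FAM labelling, HpaI cut, capillary electrophoresis. Gain- or loss-of-signal fitted against DMSO.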

[16] = target: Hepatocyte nuclear factor 3-beta (Homo sapiens) (UniProt Q9Y261); assay: ATG_FoxA2_CIS: Attagene CIS-FACTORIAL HepG2 Assay for human Forkhead box A2 (FOXA2) (AID 2282942); conditions: HepG2 cis-reporter transcription factor activity, 24 h; actives raise or lower the signal
Hepatocyte nuclear factor 3-beta (Homo sapiens), sequence (Q9Y261 whole entry, looked up): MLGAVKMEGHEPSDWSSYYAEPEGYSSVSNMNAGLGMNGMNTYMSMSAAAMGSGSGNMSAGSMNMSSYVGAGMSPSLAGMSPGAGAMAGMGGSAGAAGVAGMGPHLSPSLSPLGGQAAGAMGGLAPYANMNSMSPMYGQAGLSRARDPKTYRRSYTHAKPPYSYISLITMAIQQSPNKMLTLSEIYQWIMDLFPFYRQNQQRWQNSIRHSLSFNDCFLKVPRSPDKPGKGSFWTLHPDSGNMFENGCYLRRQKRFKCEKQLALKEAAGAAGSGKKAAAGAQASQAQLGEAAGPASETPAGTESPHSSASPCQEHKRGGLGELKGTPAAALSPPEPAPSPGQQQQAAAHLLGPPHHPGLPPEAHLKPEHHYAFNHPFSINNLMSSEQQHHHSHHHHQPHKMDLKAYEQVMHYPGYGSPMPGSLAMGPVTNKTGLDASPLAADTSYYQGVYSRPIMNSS
In short: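 Transient MRTU transfection of HepG2 liver cells; 24 h treatment; total RNA → oligo(dT) RT → PCR → FAM primer extension → HpaI cut → CE. Bidirectional fit vs DMSO.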

[17] = ATG_FoxO_CIS: Attagene CIS-FACTORIAL HepG2 Assay for human Forkhead box O (FoxO) (AID 2282943); conditions: HepG2 Attagene cis-reporter, FoxO element, mRNA; actives raise or lower the signal
In short: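 Values reflect reporter mRNA induction or loss in HepG2 cells 24 h post-dosing, fitted bidirectionally with DMSO as negative control and baseline. Detection used RT-PCR and fluorescence capillary electrophoresis.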

[18] = ATG_GATA_CIS: Attagene CIS-FACTORIAL HepG2 Assay for human GATA Binding Protein (AID 2282944); conditions: HepG2 GATA cis-element reporter, Attagene multiplex mRNA; actives raise or lower the signal
In short: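 Measures endogenous transcription factor-driven reporter mRNA in HepG2 cells transiently carrying cis-regulated constructs. 24 h dosing; RNA via oligo(dT) reverse transcription, PCR, HpaI digestion, capillary electrophoresis; fitted relative to DMSO.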

[19] = ATG_GLI_CIS: Attagene CIS-FACTORIAL HepG2 Assay for human Zinc Finger Protein GLI1 (AID 2282945); conditions: HepG2, Attagene cis-factorial reporter mRNA, GLI element; actives raise or lower the signal
In short: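 HepG2 cells transiently transfected with cis-promoter multiplexed reporter units report endogenous transcription factor activity. After 24 h chemical exposure, reporter mRNA was quantified by RT-PCR, 6-FAM labelling, HpaI digestion and capillary electrophoresis, with bidirectional fitting against DMSO.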

Measured: AC50

CC(C)(OOC(C)(C)c1ccccc1)c1ccccc1
active: [1] 57.4 µM | [2] 59.3 µM | [3] 48.7 µM | [4] 63.9 µM | [6] 57.5 µM | [8] 48.5 µM | [13] 61.9 µM | [15] 100 µM | [19] 59.1 µM
inactive: all other assays above

ClCCOCCCl
inactive: all assays above

Cc1cccc(N)c1N
active: [1] 158 µM | [3] 30.3 µM | [5] 1.09 µM | [6] 30.5 µM | [9] 106 µM | [13] 106 µM | [15] 77.1 µM
inactive: all other assays above

Clc1ccc(Cl)c(Cl)c1
active: [5] 77.8 µM
inactive: all other assays above

[As]#[In]
active: [5] 65 µM
inactive: all other assays above

CCNS(=O)(=O)C(F)(F)C(F)(F)C(F)(F)C(F)(F)C(F)(F)C(F)(F)C(F)(F)C(F)(F)F
inactive: [2] | [3] | [4] | [5] | [6] | [7] | [9] | [10] | [11] | [12] | [13] | [14] | [15] | [16] | [17] | [18] | [19]
active: [1] 45.3 µM and 16.1 µM and 15.7 µM | [6] 29.9 µM and 75.2 µM | [8] 33.4 µM and 63.6 µM and 35.3 µM | [9] 96.5 µM | [13] 96.5 µM | [18] 138 µM | [19] 96.5 µM
